According to PubChem BioAssay AID1159580 (chemical genetic matrix, 2015):
The whole screen tested about 5,500 compounds, of which about 2,000 (36%) were called active. Another 18% or so got no clear call; they are omitted. Rule as the data show it: active = normalized growth mostly below about 0.91 (no sharp cut-off); inconclusive = no clear call, values can overlap the other calls; inactive = mostly above about 0.92. The list shows a part of the results.

Experiment: chemical genetic growth profiling, strain panel (AID 1159580);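 also: tested at 20 µM; growth read once vehicle control cultures reached saturation at 30 °C; 1 = growth at the plate median or of vehicle wells; lower values mean less growth of the strain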
Conditions: growth OD

Measured: normalized growth

Cc1cc(=O)c2c(O)c(C)c(O)cc2o1
inactive: S. cerevisiae deletion strains, locus YAL021C, strain ccr4, hits give low values 1 | S. cerevisiae deletion strains, locus YAL026C, strain drs2, hits give low values 1.04 | S. cerevisiae deletion strains, locus YAL030W, strain snc1, hits give low values 1.02 | S. cerevisiae deletion strains, locus YBL061C, strain skt5, hits give low values 1.02 | S. cerevisiae deletion strains, locus YBR009C, strain hhf1, hits give low values 1.01 | S. cerevisiae deletion strains, locus YBR021W, strain FUR4, hits give low values 0.91 | S. cerevisiae deletion strains, locus YBR023C, strain chs3, hits give low values 1.03 | S. cerevisiae deletion strains, locus YBR171W, strain sec66, hits give low values 1.03 | S. cerevisiae deletion strains, locus YBR229C, strain ROT2, hits give low values 1.02 | S. cerevisiae deletion strains, locus YBR231C, strain swc5, hits give low values 1.02 | S. cerevisiae deletion strains, locus YBR279W, strain paf1, hits give low values 1.01 | S. cerevisiae deletion strains, locus YCL011C, strain gbp2, hits give low values 1.04 | S. cerevisiae deletion strains, locus YCL016C, strain dcc1, hits give low values 1.01 | S. cerevisiae deletion strains, locus YCL029C, strain bik1, hits give low values 0.975 | S. cerevisiae deletion strains, locus YCL069W, strain vba3, hits give low values 1.02 | S. cerevisiae deletion strains, locus YCR088W, strain abp1, hits give low values 1.02 | S. cerevisiae deletion strains, locus YDL005C, strain med2, hits give low values 1.02 | S. cerevisiae deletion strains, locus YDL035C, strain GPR1, hits give low values 0.978 | S. cerevisiae deletion strains, locus YDL040C, strain nat1, hits give low values 1.01 | S. cerevisiae deletion strains, locus YDL074C, strain BRE1, hits give low values 0.973 | S. cerevisiae deletion strains, locus YDL101C, strain DUN1, hits give low values 0.991 | S. cerevisiae deletion strains, locus YDL134C, strain PPH21, hits give low values 0.983 | S. cerevisiae deletion strains, locus YDL185W, strain tfp1, hits give low values 0.983 | S. cerevisiae deletion strains, locus YDL192W, strain arf1, hits give low values 0.954 | S. cerevisiae deletion strains, locus YDR001C, strain nth1, hits give low values 1.02 | S. cerevisiae deletion strains, locus YDR069C, strain doa4, hits give low values 1.02 | S. cerevisiae deletion strains, locus YDR101C, strain arx1, hits give low values 0.957 | S. cerevisiae deletion strains, locus YDR137W, strain rgp1, hits give low values 1.03 | S. cerevisiae deletion strains, locus YDR159W, strain sac3, hits give low values 1.03 | S. cerevisiae deletion strains, locus YDR162C, strain NBP2, hits give low values 0.922 | S. cerevisiae deletion strains, locus YDR195W, strain ref2 1.01 | S. cerevisiae deletion strains, locus YDR297W, strain sur2, hits give low values 1.01 | S. cerevisiae deletion strains, locus YDR318W, strain mcm21, hits give low values 0.95 | S. cerevisiae deletion strains, locus YDR334W, strain swr1, hits give low values 1.01 | S. cerevisiae deletion strains, locus YDR335W, strain msn5, hits give low values 1.04 | S. cerevisiae deletion strains, locus YDR388W, hits give low values 0.988 | S. cerevisiae deletion strains, locus YDR392W, strain spt3, hits give low values 1.04 | S. cerevisiae deletion strains, locus YDR502C, strain sam2, hits give low values 0.935 | S. cerevisiae deletion strains, locus YEL003W, strain gim4, hits give low values 1.02 | S. cerevisiae deletion strains, locus YEL037C, strain rad23, hits give low values 1.03 | S. cerevisiae deletion strains, locus YEL061C, strain CIN8 (second series), hits give low values 1.01 | S. cerevisiae deletion strains, locus YEL061C, strain CIN8, hits give low values 1 | S. cerevisiae deletion strains, locus YER015W, strain faa2, hits give low values 1.02 | S. cerevisiae deletion strains, locus YER016W, strain bim1, hits give low values 1.01 | S. cerevisiae deletion strains, locus YER110C, hits give low values 0.96 | S. cerevisiae deletion strains, locus YER111C, strain swi4, hits give low values 1.03 | S. cerevisiae deletion strains, locus YER155C, strain BEM2 (second series), hits give low values 1.04 | S. cerevisiae deletion strains, locus YER155C, strain BEM2, hits give low values 1.02 | S. cerevisiae deletion strains, locus YER167W, strain BCK2, hits give low values 1.01 | S. cerevisiae deletion strains, locus YFR010W, strain ubp6, hits give low values 1.04 | S. cerevisiae deletion strains, locus YGL078C, strain dbp3, hits give low values 0.949 | S. cerevisiae deletion strains, locus YGL086W, strain mad1, hits give low values 0.967 | S. cerevisiae deletion strains, locus YGL167C, strain pmr1, hits give low values 1.03 | S. cerevisiae deletion strains, locus YGL173C, strain kem1, hits give low values 1.02 | S. cerevisiae deletion strains, locus YGL227W, strain vid30, hits give low values 1.02 | S. cerevisiae deletion strains, locus YGL240W, strain doc1, hits give low values 1.01 | S. cerevisiae deletion strains, locus YGL248W, strain PDE1, hits give low values 0.997 | S. cerevisiae deletion strains, locus YGL253W, strain hxk2, hits give low values 1.02 | S. cerevisiae deletion strains, locus YGR078C, strain PAC10, hits give low values 0.963 | S. cerevisiae deletion strains, locus YGR135W, strain pre9, hits give low values 0.932 | S. cerevisiae deletion strains, locus YGR252W, strain gcn5, hits give low values 0.815 | S. cerevisiae deletion strains, locus YHR013C, strain ard1, hits give low values 1.07 | S. cerevisiae deletion strains, locus YHR027C, strain rpn1, hits give low values 1.03 | S. cerevisiae deletion strains, locus YHR079C, strain IRE1 (second series), hits give low values 0.978 | S. cerevisiae deletion strains, locus YHR094C, strain hxt1, hits give low values 0.984 | S. cerevisiae deletion strains, locus YHR129C, strain ARP1, hits give low values 1 | S. cerevisiae deletion strains, locus YHR142W, strain chs7, hits give low values 1.04 | S. cerevisiae deletion strains, locus YHR200W, strain rpn10, hits give low values 0.958 | S. cerevisiae deletion strains, locus YIL066C, strain RNR3, hits give low values 1.02 | S. cerevisiae deletion strains, locus YIL073C, strain SPO22, hits give low values 0.999 | S. cerevisiae deletion strains, locus YIL125W, strain kgd1, hits give low values 0.986 | S. cerevisiae deletion strains, locus YIR030C, strain dcg1, hits give low values 0.99 | S. cerevisiae deletion strains, locus YJL092W, strain hpr5, hits give low values 1.02 | S. cerevisiae deletion strains, locus YJL095W, strain BCK1 (second series), hits give low values 1.02 | S. cerevisiae deletion strains, locus YJL095W, strain BCK1, hits give low values 0.934 | S. cerevisiae deletion strains, locus YJL115W, strain asf1, hits give low values 1.03 | S. cerevisiae deletion strains, locus YJL129C, strain trk1, hits give low values 1.01 | S. cerevisiae deletion strains, locus YJL134W, strain LCB3, hits give low values 1.01 | S. cerevisiae deletion strains, locus YJL154C, strain vps35, hits give low values 1.03 | S. cerevisiae deletion strains, locus YJL164C, strain tpk1, hits give low values 1.01 | S. cerevisiae deletion strains, locus YJL166W, strain qcr8, hits give low values 1.01 | S. cerevisiae deletion strains, locus YJL168C, strain set2, hits give low values 0.994 | S. cerevisiae deletion strains, locus YJL187C, strain SWE1 (second series), hits give low values 0.971 | S. cerevisiae deletion strains, locus YJL187C, strain SWE1, hits give low values 1 | S. cerevisiae deletion strains, locus YJR043C, strain POL32, hits give low values 0.992 | S. cerevisiae deletion strains, locus YKL009W, strain mrt4, hits give low values 0.961 | S. cerevisiae deletion strains, locus YKL068W, hits give low values 1 | S. cerevisiae deletion strains, locus YKL085W, strain MDH1 (second series), hits give low values 0.996 | S. cerevisiae deletion strains, locus YKL085W, strain MDH1, hits give low values 0.996 | S. cerevisiae deletion strains, locus YKL160W, strain elf1, hits give low values 1.02 | S. cerevisiae deletion strains, locus YKR026C, strain gcn3, hits give low values 1.02 | S. cerevisiae deletion strains, locus YKR091W, strain srl3, hits give low values 1.02 | S. cerevisiae deletion strains, locus YLL001W, strain dnm1, hits give low values 1.02 | S. cerevisiae deletion strains, locus YLL026W, hits give low values 1.01 | S. cerevisiae deletion strains, locus YLL041C, strain sdh2, hits give low values 1.02 | S. cerevisiae deletion strains, locus YLR027C, strain aat2, hits give low values 1 | S. cerevisiae deletion strains, locus YLR039C, strain RIC1, hits give low values 1.1 | S. cerevisiae deletion strains, locus YLR058C, strain SHM2, hits give low values 0.978 | S. cerevisiae deletion strains, locus YLR102C, strain apc9, hits give low values 0.976 | S. cerevisiae deletion strains, locus YLR221C, strain rsa3, hits give low values 1.01 | S. cerevisiae deletion strains, locus YLR258W, strain gsy2, hits give low values 1.01 | S. cerevisiae deletion strains, locus YLR262C, strain YPT6 (second series), hits give low values 1.01 | S. cerevisiae deletion strains, locus YLR262C, strain YPT6, hits give low values 1.12 | S. cerevisiae deletion strains, locus YLR268W, strain sec22, hits give low values 0.957 | S. cerevisiae deletion strains, locus YLR320W, strain mms22, hits give low values 1.04 | S. cerevisiae deletion strains, locus YLR330W, strain CHS5, hits give low values 0.998 | S. cerevisiae deletion strains, locus YLR342W, strain FKS1, hits give low values 1.01 | S. cerevisiae deletion strains, locus YLR357W, strain rsc2, hits give low values 1.02 | S. cerevisiae deletion strains, locus YLR370C, strain arc18, hits give low values 1.04 | S. cerevisiae deletion strains, locus YLR371W, strain rom2, hits give low values 0.954 | S. cerevisiae deletion strains, locus YLR384C, strain iki3, hits give low values 1.01 | S. cerevisiae deletion strains, locus YLR418C, strain cdc73, hits give low values 0.854 | S. cerevisiae deletion strains, locus YML016C, strain PPZ1, hits give low values 1.01 | S. cerevisiae deletion strains, locus YML032C, strain rad52, hits give low values 0.929 | S. cerevisiae deletion strains, locus YML120C, strain ndi1, hits give low values 1.02 | S. cerevisiae deletion strains, locus YML124C, strain tub3, hits give low values 0.99 | S. cerevisiae deletion strains, locus YMR058W, strain fet3, hits give low values 1.03 | S. cerevisiae deletion strains, locus YMR078C, strain ctf18, hits give low values 0.983 | S. cerevisiae deletion strains, locus YMR125W, strain sto1, hits give low values 0.989 | S. cerevisiae deletion strains, locus YMR129W, hits give low values 1.02 | S. cerevisiae deletion strains, locus YMR205C, strain PFK2, hits give low values 1.01 | S. cerevisiae deletion strains, locus YMR223W, strain ubp8, hits give low values 0.963 | S. cerevisiae deletion strains, locus YMR231W, strain pep5, hits give low values 1.02 | S. cerevisiae deletion strains, locus YMR307W, strain GAS1, hits give low values 0.989 | S. cerevisiae deletion strains, locus YNL067W, strain RPL9B, hits give low values 0.971 | S. cerevisiae deletion strains, locus YNL071W, strain lat1, hits give low values 1.02 | S. cerevisiae deletion strains, locus YNL128W, strain TEP1, hits give low values 0.993 | S. cerevisiae deletion strains, locus YNL209W, strain ssb2, hits give low values 1.02 | S. cerevisiae deletion strains, locus YNL233W, strain BNI4, hits give low values 0.956 | S. cerevisiae deletion strains, locus YNL248C, strain rpa49, hits give low values 1.01 | S. cerevisiae deletion strains, locus YNL250W, strain rad50, hits give low values 0.967 | S. cerevisiae deletion strains, locus YNL271C, strain bni1, hits give low values 0.993 | S. cerevisiae deletion strains, locus YNL298W, strain CLA4, hits give low values 0.969 | S. cerevisiae deletion strains, locus YNL307C, strain MCK1, hits give low values 0.971 | S. cerevisiae deletion strains, locus YNL322C, strain KRE1 (second series), hits give low values 1.02 | S. cerevisiae deletion strains, locus YNL322C, strain KRE1, hits give low values 0.994 | S. cerevisiae deletion strains, locus YNR049C, strain mso1, hits give low values 1.01 | S. cerevisiae deletion strains, locus YNR052C, strain pop2, hits give low values 0.987 | S. cerevisiae deletion strains, locus YOL006C, strain TOP1, hits give low values 0.946 | S. cerevisiae deletion strains, locus YOL012C, strain htz1 1.07 | S. cerevisiae deletion strains, locus YOL147C, strain pex11, hits give low values 0.966 | S. cerevisiae deletion strains, locus YOR001W, strain rrp6, hits give low values 1.03 | S. cerevisiae deletion strains, locus YOR061W, strain CKA2, hits give low values 1.02 | S. cerevisiae deletion strains, locus YOR069W, strain VPS5, hits give low values 1 | S. cerevisiae deletion strains, locus YOR070C, strain gyp1, hits give low values 1.02 | S. cerevisiae deletion strains, locus YOR080W, strain dia2, hits give low values 1.02 | S. cerevisiae deletion strains, locus YOR083W, strain WHI5, hits give low values 1.01 | S. cerevisiae deletion strains, locus YOR106W, strain vam3, hits give low values 1.02 | S. cerevisiae deletion strains, locus YOR136W, strain idh2, hits give low values 0.949 | S. cerevisiae deletion strains, locus YOR144C, strain elg1, hits give low values 0.988 | S. cerevisiae deletion strains, locus YOR184W, strain ser1, hits give low values 0.986 | S. cerevisiae deletion strains, locus YOR265W, strain rbl2, hits give low values 1.01 | S. cerevisiae deletion strains, locus YOR270C, strain vph1, hits give low values 1.07 | S. cerevisiae deletion strains, locus YOR290C, strain snf2, hits give low values 1.03 | S. cerevisiae deletion strains, locus YOR316C, strain cot1, hits give low values 0.983 | S. cerevisiae deletion strains, locus YPL051W, strain arl3, hits give low values 1.02 | S. cerevisiae deletion strains, locus YPL078C, strain atp4, hits give low values 1.03 | S. cerevisiae deletion strains, locus YPL106C, strain sse1, hits give low values 1.03 | S. cerevisiae deletion strains, locus YPL240C, strain hsp82, hits give low values 1.01 | S. cerevisiae deletion strains, locus YPL241C, strain CIN2, hits give low values 0.997 | S. cerevisiae deletion strains, locus YPR119W, strain clb2, hits give low values 0.99 | S. cerevisiae deletion strains, locus YPR141C, strain kar3, hits give low values 1.01 | S. cerevisiae deletion strains, locus YPR167C, strain met16, hits give low values 0.957 | S. cerevisiae deletion strains, strain wtn01, hits give low values 0.97 | S. cerevisiae strains, strain wild type, hits give low values 1.02
active: S. cerevisiae deletion strains, locus YKR001C, strain vps1, hits give low values 0.888 | S. cerevisiae deletion strains, locus YPR163C, strain tif3, hits give low values 0.866
